Source: the supplement of paper PMC8728848
The full list was thinned out, with the strongest signals kept by preference.

Columns and labels:
Test in all cases: glycan array binding signal (z-score within array); higher = stronger binding
Conditions in all cases: glycan notation: IUPAC condensed, linker removed
[1] = system: Gal(b1-3)GlcNAc(b1-3)Gal(b1-4)Glc
In short: (§1)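 The binding signal is a Z-score computed within each array and averaged over linkers. Arrays of the same protein sequence at different concentrations or buffers were also averaged together. Data originate from 3228 arrays in the Consortium for Functional Glycomics database, kept only where the protein sequence was available.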

[2] = system: Gal(b1-3)[Fuc(a1-4)]GlcNAc(b1-2)Man(a1-3)[Gal(b1-3)[Fuc(a1-4)]GlcNAc(b1-2)Man(a1-6)]Man(b1-4)GlcNAc(b1-4)GlcNAc
In short: as §1

Gal(b1-3)GlcNAc(b1-2)Man = system: Gal(b1-3)GlcNAc(b1-2)Man
In short: as §1

[3] = system: Gal(b1-3)GlcNAc(b1-3)Gal(b1-4)GlcNAc(b1-2)[Gal(b1-3)GlcNAc(b1-3)Gal(b1-4)GlcNAc(b1-6)]Man(a1-6)[Gal(b1-3)GlcNAc(b1-3)Gal(b1-4)GlcNAc(b1-2)Man(a1-3)]Man(b1-4)GlcNAc(b1-4)[Fuc(a1-6)]GlcNAc
In short: as §1

[4] = system: Gal(b1-3)GlcNAc(b1-3)Gal(b1-4)GlcNAc(b1-3)Gal(b1-4)GlcNAc(b1-2)[Gal(b1-3)GlcNAc(b1-3)Gal(b1-4)GlcNAc(b1-3)Gal(b1-4)GlcNAc(b1-6)]Man(a1-6)[Gal(b1-3)GlcNAc(b1-3)Gal(b1-4)GlcNAc(b1-3)Gal(b1-4)GlcNAc(b1-2)Man(a1-3)]Man(b1-4)GlcNAc(b1-4)[Fuc(a1-6)]GlcNAc
In short: as §1

[5] = system: Gal(b1-3)GlcNAc(b1-6)Gal(b1-4)GlcNAc
In short: as §1

Gal(b1-3)GlcNAc6S = system: Gal(b1-3)GlcNAc6S
In short: as §1

[6] = system: Gal(b1-3)GlcNAc(b1-2)Man(a1-3)[GlcNAc(b1-4)][Gal(b1-3)GlcNAc(b1-2)Man(a1-6)]Man(b1-4)GlcNAc(b1-4)GlcNAc
In short: as §1

[7] = system: Gal(b1-3)GlcNAc(b1-3)Gal(b1-4)GlcNAc(b1-6)[Gal(b1-3)GlcNAc(b1-3)]Gal(b1-4)Glc
In short: as §1

[8] = system: Gal(b1-3)GlcNAc(b1-6)GalNAc
In short: as §1

Substance: Wza (Escherichia coli), P0A930
- glycan array binding signal (z-score) [1]: -0.658

Substance: BambL (Burhholderia ambifaria), Q0B4G1
- glycan array binding signal (z-score) [1]: -0.312
- glycan array binding signal (z-score) [2]: -0.317

Substance: Epa22
- glycan array binding signal (z-score) (Gal(b1-3)GlcNAc(b1-2)Man): -0.018

Substance: AgI/IIC123-GFP (Streptococcus mutans)
- glycan array binding signal (z-score) [3]: 5.61
- glycan array binding signal (z-score) [4]: -0.036
- glycan array binding signal (z-score) [5]: 0.823
- glycan array binding signal (z-score) (Gal(b1-3)GlcNAc6S): -0.244

Substance: SpGH101 (Streptococcus pneumoniae), Q8DR60
- glycan array binding signal (z-score) [2]: 1.28

Substance: LcI (Legionella pneumophila)
- glycan array binding signal (z-score) [6]: 0.389
- glycan array binding signal (z-score) [7]: -0.388
- glycan array binding signal (z-score) [5]: -0.157
- glycan array binding signal (z-score) [8]: 3.69
